Laboratory results reported in PubChem BioAssay (NCI).
Values joined by “and” are separate entries in the source; they are usually repeats but may differ in a detail not shown here. Equal entries are not always repeated. Compounds without any hit were thinned out: in the full panel of roughly 83,000, 20% have a hit.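 The test compound was applied at a single concentration to cells in 96-well plates for 48 hours, and percent growth was recorded.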 Active and inactive are the calls of the source. The calls were made as follows: active = growth percent below 10; inactive = the rest.

How the values were obtained:
Assay in all cases: NCI-60 one-dose screen, 48 h (100 = growth as untreated, 0 = no growth, -100 = all killed)
Details in all cases: 10 µM unless noted
[1] = tested on: NCI-H23 lung
[2] = tested on: NCI-H226 lung
[3] = tested on: NCI-H322M lung
[4] = tested on: HOP-62 NSCLC
[5] = tested on: NCI-H460 lung
[6] = tested on: HOP-92 NSCLC
[7] = tested on: NCI-H522 lung
[8] = tested on: A549/ATCC NSCLC
[9] = tested on: 786-0 renal
[10] = tested on: COLO 205 colon
[11] = tested on: DU-145 prostate
[12] = tested on: K-562 leukemia
[13] = tested on: MALME-3M melanoma
[14] = tested on: MDA-MB-231 breast
[15] = tested on: RXF 393 renal
[16] = tested on: SF-268 CNS
[17] = tested on: SF-295 CNS
[18] = tested on: SF-539 CNS
[19] = tested on: UACC-257 melanoma
[20] = tested on: M14 melanoma

Structure (SMILES) | growth [1] | growth [2] | growth [3] | growth [4] | growth [5] | growth [6] | growth [7] | growth [8] | growth [9] | growth [10] | growth [11] | growth [12] | growth [13] | growth [14] | growth [15] | growth [16] | growth [17] | growth [18] | growth [19] | growth [20]
COc1cc(/C=N/Nc2nc3c([nH]2)c(=O)n(C)c(=O)n3C)ccc1O | 93.6% (inactive) and 111% (inactive) | 103% (inactive) and 113% (inactive) | 101% (inactive) and 105% (inactive) | 105% (inactive) and 102% (inactive) | 109% (inactive) and 111% (inactive) | 102% (inactive) | 87.8% (inactive) and 95.7% (inactive) | 105% (inactive) and 97.8% (inactive) | 95.7% (inactive) and 112% (inactive) | 119% (inactive) and 126% (inactive) | 114% (inactive) | 91.4% (inactive) and 106% (inactive) | 88.5% (inactive) and 97.9% (inactive) | 96.4% (inactive) and 107% (inactive) | 122% (inactive) and 123% (inactive) | 104% (inactive) and 109% (inactive) | 115% (inactive) and 118% (inactive) | 89.9% (inactive) and 104% (inactive) | 102% (inactive) and 110% (inactive) | 102% (inactive) and 108% (inactive)
CN(C)c1ccc2nc3ccc(=[N+](C)C)cc-3sc2c1 | 12.5% (inactive) and 8.52% (active) and 28% (inactive) | 52.2% (inactive) and 66.6% (inactive) and 68.8% (inactive) | 24.8% (inactive) and 11.7% (inactive) and 30.7% (inactive) | 58.7% (inactive) and 24.6% (inactive) and 46.6% (inactive) | 17.1% (inactive) and 13.5% (inactive) and 32.9% (inactive) | 63.3% (inactive) and 43.9% (inactive) and 76.6% (inactive) | 6.69% (active) and 34.6% (inactive) and 37.6% (inactive) | 3.7% (active) and 3.9% (active) and 14.7% (inactive) | 40.9% (inactive) and 45.6% (inactive) and 54.6% (inactive) | 11.2% (inactive) and -3.25% (active) and -16.6% (active) | 33.3% (inactive) and 39.8% (inactive) and 87.1% (inactive) | 27.4% (inactive) and 41.7% (inactive) and 43.5% (inactive) | -30.4% (active) and -12.7% (active) and 48.8% (inactive) | 8.14% (active) and 10% (active) and 33.4% (inactive) | 79.9% (inactive) and 65.7% (inactive) and 82.6% (inactive) | 27.7% (inactive) and 22.8% (inactive) and 26.2% (inactive) | 17.2% (inactive) and 17.6% (inactive) and 43% (inactive) | 28.4% (inactive) and 3.79% (active) and 15.5% (inactive) | -12.8% (active) and -22.4% (active) and 17.8% (inactive) | 2.78% (active) and 3.94% (active) and 15.5% (inactive)
Oc1ccccc1/C=N\NC(=S)N/N=C/c1ccccc1O | 62.6% (inactive) and 58.7% (inactive) | 68.1% (inactive) and 43.4% (inactive) | 24.8% (inactive) and 29.7% (inactive) | 48.9% (inactive) and 71.5% (inactive) | 19.5% (inactive) and 12.5% (inactive) | 45.9% (inactive) and 62.4% (inactive) | 31% (inactive) and 2.87% (active) | 32.4% (inactive) | 29% (inactive) and 27.1% (inactive) | 65.6% (inactive) and 48.7% (inactive) | 55% (inactive) and 44.6% (inactive) | 26% (inactive) | 39.6% (inactive) and 42.9% (inactive) | 55% (inactive) and 44.2% (inactive) | 80.7% (inactive) and 63.9% (inactive) | 50% (inactive) and 37% (inactive) | 22.4% (inactive) and 30.6% (inactive) | 45.4% (inactive) and 23.2% (inactive) | 40.3% (inactive) and 34.2% (inactive) | 24.4% (inactive) and 24.5% (inactive)
O=C(CCl)c1ccc2c(c1)Nc1ccccc1S2 | 90.7% (inactive) and 94.2% (inactive) | 89.4% (inactive) and 91.2% (inactive) | 102% (inactive) and 92.7% (inactive) | 97.6% (inactive) and 99.8% (inactive) | 110% (inactive) and 105% (inactive) | 101% (inactive) | 66.1% (inactive) and -35.2% (active) | 100% (inactive) and 106% (inactive) | 63.6% (inactive) and 79.1% (inactive) | 110% (inactive) and 86.7% (inactive) | 104% (inactive) | 29.5% (inactive) and 30.3% (inactive) | 91.5% (inactive) | 97.7% (inactive) and 89.5% (inactive) | 103% (inactive) | 104% (inactive) and 98.5% (inactive) | 94.8% (inactive) and 96.3% (inactive) | 91.7% (inactive) and 84.5% (inactive) | 102% (inactive) and 96.8% (inactive) | 91.6% (inactive) and 91.5% (inactive)
CCC(C)C1(C2CCCC2)NC(=O)NC1=O (stereo not given) | 103% (inactive) and 101% (inactive) | 113% (inactive) and 108% (inactive) | 99.1% (inactive) and 115% (inactive) | 98.6% (inactive) and 102% (inactive) | 117% (inactive) and 107% (inactive) | 92.1% (inactive) | 77.2% (inactive) and 105% (inactive) | 100% (inactive) and 106% (inactive) | 104% (inactive) and 108% (inactive) | 102% (inactive) and 116% (inactive) | 121% (inactive) | 99.3% (inactive) | 114% (inactive) | 101% (inactive) and 94.3% (inactive) | 106% (inactive) and 127% (inactive) | 103% (inactive) and 107% (inactive) | 117% (inactive) and 93.9% (inactive) | 104% (inactive) and 96.6% (inactive) | 94.9% (inactive) and 101% (inactive) | 98.4% (inactive) and 106% (inactive)
COc1ccc2cc3[n+](cc2c1OC)CCc1cc2c(cc1-3)OCO2 | 43.4% (inactive) and 50.4% (inactive) | 73.8% (inactive) and 79.5% (inactive) | 96% (inactive) and 99.4% (inactive) | 43.9% (inactive) and 85.4% (inactive) | 75.9% (inactive) and 88.9% (inactive) | 76.1% (inactive) and 20.6% (inactive) | 68.7% (inactive) and 53% (inactive) | 75.1% (inactive) and 59.4% (inactive) | 73.5% (inactive) and 66.9% (inactive) | 59.5% (inactive) and 68.4% (inactive) | 92.5% (inactive) and 78.4% (inactive) | 41.1% (inactive) and 40% (inactive) | 31.6% (inactive) and 42% (inactive) | 81.7% (inactive) and 87.5% (inactive) | 89.1% (inactive) and 60.9% (inactive) | 42.9% (inactive) and 40.7% (inactive) | 19.3% (inactive) and 45.1% (inactive) | 68.6% (inactive) and 82.9% (inactive) | 48.1% (inactive) and 88.5% (inactive) | 83.2% (inactive) and 110% (inactive)
O=S(=O)(Nc1ccccc1)C1CCCCC1 | 98.6% (inactive) and 96.6% (inactive) | 106% (inactive) and 103% (inactive) | 103% (inactive) and 116% (inactive) | 107% (inactive) and 101% (inactive) | 112% (inactive) and 118% (inactive) | 113% (inactive) and 108% (inactive) | 84.5% (inactive) and 94.1% (inactive) | 98.7% (inactive) and 108% (inactive) | 105% (inactive) and 110% (inactive) | 102% (inactive) and 122% (inactive) | 108% (inactive) and 113% (inactive) | 97.6% (inactive) and 93.8% (inactive) | 121% (inactive) and 123% (inactive) | 106% (inactive) and 105% (inactive) | 120% (inactive) and 118% (inactive) | 99% (inactive) and 114% (inactive) | 105% (inactive) and 110% (inactive) | 109% (inactive) and 95.4% (inactive) | 108% (inactive) and 107% (inactive) | 101% (inactive) and 99.5% (inactive)
